# Measured values reported in PubChem BioAssay (NCATS).
# Inconclusive results are not listed. A number with no mark means an inactive call. Active and inactive are the calls of the source. The call rests on the fitted dose curve. Numbered stars: 1 amine (or outer) side, 2 acyl side, 3 side chain; on linkers, the order of the positions; unused ones are H or OH. Bridge positions count the residues as written; N and C are the ends. Square brackets hold non-standard residues; d marks the D form. Peptide text beside a SMILES is read from it. * marks the point of attachment. ξ: configuration not given here. ξhTyr(3S-OH,4S-OH,3'-OSO3H) = NC(C(=O)O)[C@H](O)[C@@H](O)c1ccc(O)c(OS(=O)(=O)O)c1; Orn(4R-OH,5R-OH) = O=C([C@H](C[C@@H](O)[C@@H](O)N[*:3])N[*:1])[*:2]; X2 = CCCCCOc1ccc(-c2cc(-c3ccc(C(=O)*)cc3)no2)cc1; X3 = C[C@H]1CN([*:1])C(C(=O)[*:2])[C@H]1O; ξGln(3R-OH) = NC(=O)C[C@@H](O)C(N)C(=O)O; ξPro(4R-OH) = O=C(O)C1C[C@@H](O)CN1; ξThr(3R) = C[C@@H](O)C(N)C(=O)O
# Experiment: Primary qHTS for inhibitors of MERS-S pseudo-typed particle cell entry (AID 1479149); further: nearly all actives have a fitted effect of over 60% in size
# Conditions: MERS-S pseudotyped particle entry, luciferase; series mostly up to 57.1 µM; activity change, negative = inhibition: at the top concentration
# On the % scale 0 is the no-effect control and ±100 the full control effect.
SMILES,outcome,"activity change, negative = inhibition [%]"
COc1ccc2c3c1O[C@H]1C[C@@H](O)C=C[C@@]31CCN(C)C2,inactive,–
CC(=O)OC(C)(C)/C=C/C(=O)[C@](C)(O)[C@H]1C(O)C[C@@]2(C)[C@@H]3CC=C4[C@@H](C=C(O[C@@H]5O[C@H](CO)[C@@H](O)[C@H](O)[C@H]5O)C(=O)C4(C)C)[C@]3(C)C(=O)C[C@]12C (some centres undefined),inactive [at 15.3 µM],–
"CCCCCOc1ccc(-c2cc(-c3ccc(C(=O)N[C@H]4C[C@@H](O)[C@@H](O)NC(=O)C5[C@@H](O)[C@@H](C)CN5C(=O)C([C@H](O)CC(N)=O)NC(=O)C([C@H](O)[C@@H](O)c5ccc(O)c(OS(=O)(=O)O)c5)NC(=O)C5C[C@@H](O)CN5C(=O)C([C@@H](C)O)NC4=O)cc3)no2)cc1 (stereo partly drawn) (X2-[Orn(4R-OH,5R-OH)][ξThr(3R)][ξPro(4R-OH)][ξhTyr(3S-OH,4S-OH,3'-OSO3H)][ξGln(3R-OH)][X3]; lactam 1-C)",inactive [at 26.4 µM],–
Cc1onc(-c2ccccc2)c1C(=O)N[C@@H]1C(=O)N2[C@@H]1SC(C)(C)[C@@H]2C(=O)O,inactive,–
CCOc1nc2cccc(C(=O)OCc3oc(=O)oc3C)c2n1Cc1ccc(-c2ccccc2-c2noc(O)n2)cc1,inactive,–
CCC(=O)NS(=O)(=O)c1ccc(-c2c(-c3ccccc3)noc2C)cc1,–,-1.72
COC(=O)N(C)c1c(N)nc(-c2nn(Cc3ccccc3F)c3ncccc23)nc1N,–,-7.8
C[C@H](O)[C@H](O)[C@H]1CNc2nc(N)[nH]c(=O)c2N1,–,2.47
CCCSc1nc(N[C@@H]2C[C@H]2c2ccc(F)c(F)c2)c2nnn([C@@H]3C[C@H](OCCO)[C@@H](O)[C@H]3O)c2n1,–,-23.6
CC1(C)OC(=O)C(OCC2CC2)=C1c1ccc(S(C)(=O)=O)cc1,inactive,–

# Experiment: Primary qHTS for Vero E6 cytotoxicity: counterscreen for inhibitors of SARS-S pseudo-typed particle cell entry (AID 1479150)
# Conditions: cell viability; series mostly up to 57.1 µM; activity change, negative = cytotoxicity: at the top concentration
SMILES,outcome,"activity change, negative = cytotoxicity"
CCN(CC)CCOCCOC(=O)C(CC)(CC)c1ccccc1,inactive,–
COc1ccc2c3c1O[C@H]1C[C@@H](O)C=C[C@@]31CCN(C)C2,inactive,–
CCc1c(Cl)c(O)c(Cl)c(O)c1C(=O)O[C@H]1[C@H](O)[C@H](OC)[C@H](OC/C2=C\C=C\C[C@H](O)/C(C)=C\[C@H](CC)[C@@H](O[C@@H]3OC(C)(C)[C@@H](OC(=O)C(C)C)[C@H](O)[C@@H]3O)/C(C)=C/C(C)=C/C[C@@H]([C@@H](C)O)OC2=O)O[C@@H]1C,inactive,–
CC(=O)OC(C)(C)/C=C/C(=O)[C@](C)(O)[C@H]1C(O)C[C@@]2(C)[C@@H]3CC=C4[C@@H](C=C(O[C@@H]5O[C@H](CO)[C@@H](O)[C@H](O)[C@H]5O)C(=O)C4(C)C)[C@]3(C)C(=O)C[C@]12C (some centres undefined),inactive [at 15.3 µM],–
"CCCCCOc1ccc(-c2cc(-c3ccc(C(=O)N[C@H]4C[C@@H](O)[C@@H](O)NC(=O)C5[C@@H](O)[C@@H](C)CN5C(=O)C([C@H](O)CC(N)=O)NC(=O)C([C@H](O)[C@@H](O)c5ccc(O)c(OS(=O)(=O)O)c5)NC(=O)C5C[C@@H](O)CN5C(=O)C([C@@H](C)O)NC4=O)cc3)no2)cc1 (stereo partly drawn) (X2-[Orn(4R-OH,5R-OH)][ξThr(3R)][ξPro(4R-OH)][ξhTyr(3S-OH,4S-OH,3'-OSO3H)][ξGln(3R-OH)][X3]; lactam 1-C)",–,-0.581% [at 26.4 µM]
Cc1onc(-c2ccccc2)c1C(=O)N[C@@H]1C(=O)N2[C@@H]1SC(C)(C)[C@@H]2C(=O)O,–,2.66%
C[C@]12CC[C@@H]3c4ccc(OC(=O)c5ccccc5)cc4CC[C@H]3[C@@H]1CC[C@@H]2O,inactive,–
CCOc1nc2cccc(C(=O)OCc3oc(=O)oc3C)c2n1Cc1ccc(-c2ccccc2-c2noc(O)n2)cc1,inactive,–
CCC(=O)NS(=O)(=O)c1ccc(-c2c(-c3ccccc3)noc2C)cc1,inactive,–
COC(=O)N(C)c1c(N)nc(-c2nn(Cc3ccccc3F)c3ncccc23)nc1N,–,1.83%
C[C@H](O)[C@H](O)[C@H]1CNc2nc(N)[nH]c(=O)c2N1,inactive,–
CCc1ccc(Cc2ccc3c(c2)[C@]2(OC3)O[C@H](CO)[C@@H](O)[C@H](O)[C@H]2O)cc1,inactive,–
CCCSc1nc(N[C@@H]2C[C@H]2c2ccc(F)c(F)c2)c2nnn([C@@H]3C[C@H](OCCO)[C@@H](O)[C@H]3O)c2n1,inactive,–
CC1(C)OC(=O)C(OCC2CC2)=C1c1ccc(S(C)(=O)=O)cc1,inactive,–
